Test results published in the OligoGym collection.

The sequences below were run against ESR2 (assay: pooled miR-30 sensor sort-seq; sequence = guide strand). Details: shRNA.
Note: reference of the scale not given here.

Row | Sequence | sensor-assay potency score (higher = more potent)
1 | TTGAGCGCCACATCAGCCCCAT | -0.177
2 | TAATTCATCACAGCAGGGCTAT | -0.611
3 | TTACATCCTTCACACGACCAGA | -0.608
4 | TACCCACATCTCTCTCTCCGGG | -0.444
5 | ATCATGTGTACCAACTCCTTGT | -0.273
6 | TTGTACACTGATTTGTAGCTGG | 0.245
7 | TAATCGCTGCAGACAGCGCAGA | -1.17
8 | TTATGTCCTTGAATGCTTCTTT | 0.411
9 | TTTTATCGATTGTACACTGATT | -1.06
10 | TTTTCTGCCCTCGCATGCCTGA | -0.946
11 | TTCCAAGTTAGTGACATTGCTG | -0.291
12 | TTGTCGGCCAACTTGGTCAGGG | -0.443
13 | TTTTTATCGATTGTACACTGAT | -0.36
14 | TTTAACTCTCGAAACCTTGAAG | -0.511
15 | TATCGATTGTACACTGATTTGT | -0.431
16 | TACAGATGTGATAACTGGCGAT | -0.498

These sequences were tested against ETFA in the same assay as above. Details: shRNA.

Row | Sequence | sensor-assay potency score (higher = more potent)
17 | TTCTCATCACACTTCACTGTAC | -0.442
18 | TAAATCTGCAACTATTCCATAA | -0.957
19 | TTTCTGGTCAAGCCACTCTGAT | -1.17
20 | TATTCCATAATCTGCCACTTGG | -0.476
21 | TTTCACTTTCTCATCACACTTC | 0.639
22 | TTTACAGAGATCTTGTGCCACC | -0.57
23 | TGTGTAATTGAACTGCTTCTGA | 0.237
24 | TAATTGAACTGCTTCTGAGTTG | -0.401
25 | TTAGCTCTGGTCGATCACTTTT | -1.24
26 | TATAATACCCACAAATATCTGT | 0.241
27 | TAGTTCTCACAAATGTGTCAGG | -0.609
28 | TAAATAGTTCTCACAAATGTGT | -0.288
29 | TTATGAAATGTAGCTCTCCATG | -1.39
30 | TTGATTGCAATGATGTCAGAAA | -0.689
31 | TTGATGCCTTTTCTGAACTGGC | -0.864
32 | TCCAACTTGCATGTCATTGGGA | -0.493
33 | TCTTGCTGTCTTTCATCCCAGC | -0.987
34 | TAGCTCTGGTCGATCACTTTTT | -1
35 | TGTAATTGAACTGCTTCTGAGT | -0.4
36 | TGAACTGCTTCTGAGTTGCCAA | -0.648
37 | TTTCTGAACTGGCACTACCGCC | -0.966
38 | TTTCTCATCACACTTCACTGTA | 0.00115
